“And” between values parts separate entries of the source, which are not always exact repeats. Identical values can stand only once. The source made the active and inactive calls. Rule as the data show it, unless noted: active = parasite load remaining mostly below about 12% (no sharp cut-off); inactive = mostly above about 10%.
Tests used:
[1] = P. berghei load reduction in hepatocytes – cell-based, HepG2, luciferase luminescence, HepG2 viability, primary screen (AID 624349);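 also: 100% = mean of DMSO negative control wells on the same plate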; settings: P. berghei liver stage in HepG2, luciferase luminescence, concentration not given here; parasite load remaining: stronger effect = lower value; viability: measured here: HepG2 viability without parasites
[2] = viability loss with induced miR-34 in A549 – imaging, A549 dox-inducible miR-34, nuclei and caspase counts, primary screen (AID 1347080;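 active = compounds whose cell count with miR-34 switched on is under 0.7 times the count with it off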); settings: A549 miR-34 inducible, Hoechst nuclei count, 48 h
[3] = liver-stage malaria parasite load reduction – cell-based, known kinase inhibitor set, luminescence, hepatoma host viability (AID 624392; call rule not given here;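 also: infected cells incubated roughly two days before readout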); settings: Plasmodium liver stage in hepatoma cells, luciferase luminescence, concentration not given here; liver cell % of control: measured here: host liver cell viability; parasite % of control: stronger effect = lower value
[4] = chitosan synthesis blockers in C. neoformans – flow cytometry, Cibacron Brilliant Red staining (AID 1347148; call rule not given here;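 also: compound exposure lasted three days at 37 degrees C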); settings: Cryptococcus neoformans chitosan, stronger effect = lower value; at 10 µM unless noted
[5] = stronger effect = lower value, cell number ratio, induced over uninduced
[6] = measured here: relative caspase fold change +Dox/-Dox
[7] = measured here: total cells with miR-34 induction, stronger effect = lower value
[8] = measured here: total cells without miR-34 induction

Compound: CC[N+]1(C)[C@@H]2CC[C@H]1CC(OC(=O)[C@H]1CCC(C(=O)OC3C[C@H]4CC[C@@H](C3)[N+]4(C)CC)(c3ccccc3)c3ccccc31)C2 (some centres undefined)
- parasite load remaining [1]: 96.6% (inactive)
- viability [1]: 101%
- fold change [2, 5]: 0.889 (inactive)
- fold change [2, 6]: 1.08
- cell count [2, 7]: 9010
- cell count [2, 8]: 10100

Compound: Nc1ncnc2c1c(I)cn2[C@@H]1O[C@H](CO)[C@H](O)C1O (some centres undefined)
- parasite load remaining [1]: 129% (inactive)
- viability [1]: 64.4%
- fold change [2, 5]: 1.01 (inactive)
- fold change [2, 6]: 0.838
- cell count [2, 7]: 1250
- cell count [2, 8]: 1240

Compound: CCOCCOCCOCCOCCOCCOCCOCCOCCOCCO (tested in a mixture with another compound)
- parasite load remaining [1]: 30.7% (inactive)
- viability [1]: 102%
- fold change [2, 5]: 0.959 (inactive)
- fold change [2, 6]: 1.63
- cell count [2, 7]: 11300
- cell count [2, 8]: 11800

Compound: c1ccc(-c2[nH]ncc2-c2ccnc3ccccc23)nc1
- parasite load remaining [1]: 38% (inactive)
- viability [1]: 62.8%
- liver cell % of control [3]: 101%
- parasite % of control [3]: 63.9% (inactive)
- fold change [2, 5]: 0.893 (inactive)
- fold change [2, 6]: 0.903
- cell count [2, 7]: 4970
- cell count [2, 8]: 5570

Compound: CCCCCCCCCCCCCCC[C@H](O)[C@@H](CO)NC(=O)CCCCCCC
- fold fluorescence [4]: 6.03 (inactive)

Compound: CCCCC/C=C\C[C@H](O)/C=C/C=C/C=C\[C@H](O)CCCC(=O)O
- fold fluorescence [4]: 3.97 [at 1 µM] (inactive)

Compound: CC[C@H]1OC(=O)[C@H](C)[C@@H](OC2C[C@@](C)(OC)[C@@H](O)[C@H](C)O2)[C@H](C)[C@@H](O[C@@H]2O[C@H](C)C[C@H](N(C)C)[C@H]2O)[C@](C)(O)C[C@@H](C)/C(=N\OCOCCOC)[C@H](C)[C@@H](O)[C@]1(C)O (some centres undefined)
- parasite load remaining [1]: 75.3% (inactive)
- viability [1]: 93.9%
- fold change [2, 5]: 0.893 (inactive)
- fold change [2, 6]: 1
- cell count [2, 7]: 9320
- cell count [2, 8]: 10400

Compound: CC1OC(O[C@H]2/C=C/C=C/C=C/C=C/C=C/C=C/C=C/[C@H](C)[C@@H](O)[C@@H](C)[C@H](C)OC(=O)CC(O)CC(O)CCC(O)C(O)CC(O)CC3(O)C[C@H](O)C(C(=O)O)C(C2)O3)C(O)[C@H](N)C1O (some centres undefined)
- parasite load remaining [1]: 85.7% (inactive) and 73.7% (inactive)
- viability [1]: 73.8% and 92.4%
- fold change [2, 5]: 0.94 (inactive)
- fold change [2, 6]: 0.836
- cell count [2, 7]: 10800
- cell count [2, 8]: 11500

Compound: COc1c(O)c2c(=O)cc(OC)c3c4c(OC)cc(=O)c5c(O)c(OC)c(C[C@H](C)OC(=O)c6ccccc6)c(c(c1C[C@H](C)OC(=O)Oc1ccc(O)cc1)c23)c54
- fold fluorescence [4]: 6.48 [at 6.3 µM] (inactive)

Compound: CCCCC[C@H](O)CCCC(=O)O
- fold fluorescence [4]: 4.65 [at 265.6 µM] (inactive)

Compound: CN(C)C[C@H](O)Cn1c2ccc(Br)cc2c2cc(Br)ccc21
- fold fluorescence [4]: 6.53 [at 117.3 µM] (inactive)

Compound: Oc1cccc(-c2nc(N3CCOCC3)c3sccc3n2)c1
- parasite load remaining [1]: 50.9% (inactive)
- viability [1]: 83.2%
- fold change [2, 5]: 0.851 (inactive)
- fold change [2, 6]: 0.61
- cell count [2, 7]: 2340
- cell count [2, 8]: 2750

Compound: CC(C)CC(=O)N[C@H](C(=O)NC(C(=O)NC(CC(C)C)[C@@H](O)CC(=O)N[C@@H](C)C(=O)N[C@@H](CC(C)C)[C@@H](O)CC(=O)O)C(C)C)C(C)C (some centres undefined)
- parasite load remaining [1]: 20.9% (inactive)
- viability [1]: 180%
- fold change [2, 5]: 0.937 (inactive)
- fold change [2, 6]: 3.28
- cell count [2, 7]: 12400
- cell count [2, 8]: 13300

Compound: CC(=O)OCO[C@H](c1ccc2ccccc2c1)P(=O)(OCOC(C)=O)OCOC(C)=O
- fold fluorescence [4]: 4.04 [at 110 µM] (inactive)

Compound: O=C(O)C1(O)C[C@H](O)C(O)[C@@H](O)C1 (some centres undefined)
- parasite load remaining [1]: 88.4% (inactive)
- viability [1]: 72.5%
- fold change [2, 5]: 0.922 (inactive)
- fold change [2, 6]: 0.931
- cell count [2, 7]: 8930
- cell count [2, 8]: 9680

Compound: C=Cc1c(C)c2cc3nc(cc4[nH]c(cc5nc(cc1[nH]2)C(C)=C5CCC(=O)O)c(CCC(=O)O)c4C)[C@@]1(C)C3=CC=C(C(=O)OC)C1C(=O)OC (some centres undefined)
- parasite load remaining [1]: 82.4% (inactive)
- viability [1]: 67.8%
- fold change [2, 5]: 0.97 (inactive)
- fold change [2, 6]: 1.04
- cell count [2, 7]: 9050
- cell count [2, 8]: 9330

Compound: c1ccc2c3c([nH]c2c1)[C@H]1C2CCC([C@@H]4CCCN[C@H]24)N1CC3 (some centres undefined)
- parasite load remaining [1]: 89.2% (inactive)
- viability [1]: 93.6%
- fold change [2, 5]: 0.865 (inactive)
- fold change [2, 6]: 1.3
- cell count [2, 7]: 7540
- cell count [2, 8]: 8710

Compound: CCCCCCCC/C=C\CCCCCCCC(=O)OC[C@H](O)COP(=O)(O)O
- fold fluorescence [4]: 3.84 (inactive)

Compound: C[C@@H](COc1ccccc1)N(CCCl)Cc1ccccc1
- fold fluorescence [4]: 6.47 [at 164.6 µM] (inactive)

Compound: CCC(C)N1CCC2(CC1)N=c1c(c3c4c5c(C)c(O)c3c(O)c1=NC(=O)/C(C)=C/C=C/[C@H](C)[C@H](O)[C@@H](C)[C@@H](O)[C@@H](C)[C@H](OC(C)=O)[C@H](C)[C@@H](OC)/C=C/O[C@@](C)(O5)C4=O)N2 (some centres undefined)
- parasite load remaining [1]: 81.4% (inactive)
- viability [1]: 74.8%
- fold change [2, 5]: 0.966 (inactive)
- fold change [2, 6]: 0.766
- cell count [2, 7]: 8510
- cell count [2, 8]: 8810

Compound: CC(C)[N+]1(C)[C@@H]2CC[C@@H]1CC(OC(=O)C(CO)c1ccccc1)C2 (some centres undefined)
- parasite load remaining [1]: 92% (inactive)
- viability [1]: 107%
- fold change [2, 5]: 0.845 (inactive)
- fold change [2, 6]: 1.32
- cell count [2, 7]: 9220
- cell count [2, 8]: 10900

Compound: CCCCCCCCCCCCCCCCCCOC[C@@H](COP(=O)([O-])OCC[N+](C)(C)C)OC(C)=O
- fold fluorescence [4]: 3.94 (inactive)
